Reference: PubChem BioAssay AID1159580 (chemical genetic matrix, 2015)
Screen size: about 5,500 compounds; about 2,000 (36%) were called active. Inconclusive results (about 18%) are left out. No stated cut-off is given here; in the data, active means normalized growth mostly below about 0.91 (no sharp cut-off); inconclusive means no clear call, values can overlap the other calls; inactive means mostly above about 0.92. Some of the results follow.

Assay: chemical genetic growth profiling, strain panel (AID 1159580);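 further: tested at 20 µM; growth read once vehicle control cultures reached saturation at 30 °C; 1 = growth at the plate median or of vehicle wells; lower values mean less growth of the strain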
Settings: growth OD

Measured: normalized growth

CC(=O)O[C@H]1CC[C@@]2(C)C(CC[C@]3(C)C2C(=O)C=C2C4[C@@H](C)[C@H](C)CC[C@]4(C(=O)O)CC[C@]23C)C1(C)C (stereo partly drawn)
inactive: S. cerevisiae deletion strains, locus YAL013W, strain DEP1, active compounds read low 1 | S. cerevisiae deletion strains, locus YBR021W, strain FUR4, active compounds read low 1.03 | S. cerevisiae deletion strains, locus YBR229C, strain ROT2, active compounds read low 1.01 | S. cerevisiae deletion strains, locus YCL029C, strain bik1, active compounds read low 0.989 | S. cerevisiae deletion strains, locus YDL035C, strain GPR1, active compounds read low 0.993 | S. cerevisiae deletion strains, locus YDL074C, strain BRE1, active compounds read low 0.981 | S. cerevisiae deletion strains, locus YDL101C, strain DUN1, active compounds read low 1.01 | S. cerevisiae deletion strains, locus YDL185W, strain tfp1, active compounds read low 0.971 | S. cerevisiae deletion strains, locus YDL192W, strain arf1, active compounds read low 0.992 | S. cerevisiae deletion strains, locus YDR101C, strain arx1, active compounds read low 1.01 | S. cerevisiae deletion strains, locus YDR162C, strain NBP2, active compounds read low 1.03 | S. cerevisiae deletion strains, locus YDR318W, strain mcm21, active compounds read low 0.995 | S. cerevisiae deletion strains, locus YDR388W, active compounds read low 1 | S. cerevisiae deletion strains, locus YDR502C, strain sam2, active compounds read low 0.982 | S. cerevisiae deletion strains, locus YEL061C, strain CIN8, active compounds read low 1.01 | S. cerevisiae deletion strains, locus YER110C, active compounds read low 0.988 | S. cerevisiae deletion strains, locus YER155C, strain BEM2, active compounds read low 1.01 | S. cerevisiae deletion strains, locus YER167W, strain BCK2, active compounds read low 0.991 | S. cerevisiae deletion strains, locus YGL078C, strain dbp3, active compounds read low 1.01 | S. cerevisiae deletion strains, locus YGL086W, strain mad1, active compounds read low 1.04 | S. cerevisiae deletion strains, locus YGL248W, strain PDE1, active compounds read low 1.01 | S. cerevisiae deletion strains, locus YGR078C, strain PAC10, active compounds read low 1.01 | S. cerevisiae deletion strains, locus YGR135W, strain pre9, active compounds read low 1 | S. cerevisiae deletion strains, locus YGR229C, strain SMI1, active compounds read low 0.994 | S. cerevisiae deletion strains, locus YGR252W, strain gcn5, active compounds read low 1 | S. cerevisiae deletion strains, locus YHR030C, strain SLT2, active compounds read low 1.01 | S. cerevisiae deletion strains, locus YHR079C, strain IRE1 (second series), active compounds read low 0.997 | S. cerevisiae deletion strains, locus YHR094C, strain hxt1, active compounds read low 0.989 | S. cerevisiae deletion strains, locus YHR129C, strain ARP1, active compounds read low 1.01 | S. cerevisiae deletion strains, locus YHR200W, strain rpn10, active compounds read low 1.01 | S. cerevisiae deletion strains, locus YIL066C, strain RNR3, active compounds read low 1 | S. cerevisiae deletion strains, locus YIL073C, strain SPO22, active compounds read low 1.03 | S. cerevisiae deletion strains, locus YIL125W, strain kgd1, active compounds read low 0.98 | S. cerevisiae deletion strains, locus YIR030C, strain dcg1, active compounds read low 0.992 | S. cerevisiae deletion strains, locus YJL095W, strain BCK1, active compounds read low 1.02 | S. cerevisiae deletion strains, locus YJL134W, strain LCB3, active compounds read low 1.01 | S. cerevisiae deletion strains, locus YJL168C, strain set2, active compounds read low 0.988 | S. cerevisiae deletion strains, locus YJL187C, strain SWE1 (second series), active compounds read low 1 | S. cerevisiae deletion strains, locus YJR043C, strain POL32, active compounds read low 1.02 | S. cerevisiae deletion strains, locus YKL068W, active compounds read low 1.03 | S. cerevisiae deletion strains, locus YKR001C, strain vps1, active compounds read low 0.978 | S. cerevisiae deletion strains, locus YLR039C, strain RIC1, active compounds read low 0.99 | S. cerevisiae deletion strains, locus YLR058C, strain SHM2, active compounds read low 1 | S. cerevisiae deletion strains, locus YLR102C, strain apc9, active compounds read low 0.99 | S. cerevisiae deletion strains, locus YLR262C, strain YPT6, active compounds read low 1.02 | S. cerevisiae deletion strains, locus YLR268W, strain sec22, active compounds read low 0.979 | S. cerevisiae deletion strains, locus YLR330W, strain CHS5, active compounds read low 1.01 | S. cerevisiae deletion strains, locus YLR342W, strain FKS1 (second series), active compounds read low 0.99 | S. cerevisiae deletion strains, locus YLR371W, strain rom2, active compounds read low 0.984 | S. cerevisiae deletion strains, locus YLR418C, strain cdc73, active compounds read low 0.946 | S. cerevisiae deletion strains, locus YML016C, strain PPZ1, active compounds read low 1.01 | S. cerevisiae deletion strains, locus YML032C, strain rad52, active compounds read low 0.981 | S. cerevisiae deletion strains, locus YML124C, strain tub3, active compounds read low 0.995 | S. cerevisiae deletion strains, locus YMR078C, strain ctf18, active compounds read low 1.01 | S. cerevisiae deletion strains, locus YMR223W, strain ubp8, active compounds read low 0.985 | S. cerevisiae deletion strains, locus YMR307W, strain GAS1, active compounds read low 1.1 | S. cerevisiae deletion strains, locus YNL067W, strain RPL9B, active compounds read low 1.01 | S. cerevisiae deletion strains, locus YNL233W, strain BNI4, active compounds read low 1.02 | S. cerevisiae deletion strains, locus YNL250W, strain rad50, active compounds read low 0.989 | S. cerevisiae deletion strains, locus YNL271C, strain bni1, active compounds read low 0.991 | S. cerevisiae deletion strains, locus YNL298W, strain CLA4, active compounds read low 1.01 | S. cerevisiae deletion strains, locus YNL307C, strain MCK1, active compounds read low 0.987 | S. cerevisiae deletion strains, locus YNR052C, strain pop2, active compounds read low 0.978 | S. cerevisiae deletion strains, locus YOL006C, strain TOP1, active compounds read low 0.978 | S. cerevisiae deletion strains, locus YOL012C, strain htz1 0.848 | S. cerevisiae deletion strains, locus YOL147C, strain pex11, active compounds read low 0.991 | S. cerevisiae deletion strains, locus YOR061W, strain CKA2, active compounds read low 0.99 | S. cerevisiae deletion strains, locus YOR069W, strain VPS5, active compounds read low 1.01 | S. cerevisiae deletion strains, locus YOR136W, strain idh2, active compounds read low 0.987 | S. cerevisiae deletion strains, locus YOR144C, strain elg1, active compounds read low 0.992 | S. cerevisiae deletion strains, locus YOR184W, strain ser1, active compounds read low 0.995 | S. cerevisiae deletion strains, locus YOR316C, strain cot1, active compounds read low 0.995 | S. cerevisiae deletion strains, locus YPL055C, strain LGE1, active compounds read low 0.994 | S. cerevisiae deletion strains, locus YPL241C, strain CIN2, active compounds read low 1.01 | S. cerevisiae deletion strains, locus YPR119W, strain clb2, active compounds read low 1.01 | S. cerevisiae deletion strains, locus YPR141C, strain kar3, active compounds read low 0.995 | S. cerevisiae deletion strains, locus YPR163C, strain tif3, active compounds read low 1.01 | S. cerevisiae deletion strains, locus YPR167C, strain met16, active compounds read low 0.978 | S. cerevisiae deletion strains, strain wtn01, active compounds read low 0.977 | S. cerevisiae strains, strain wild type, active compounds read low 1
active: S. cerevisiae deletion strains, locus YKL009W, strain mrt4, active compounds read low 1.52 [resistant] | S. cerevisiae deletion strains, locus YKL085W, strain MDH1 (second series), active compounds read low 1.08 [resistant] | S. cerevisiae deletion strains, locus YKL085W, strain MDH1, active compounds read low 1.08 [resistant]
